# Inconclusive results are not listed. Activity calls are given as the source filed them. Calls come from the whole dose curve; as a rule, active = well fitted inhibition curve with a large enough effect; inconclusive = small, poorly fitted or top-dose-only effect; inactive = no such curve, though single readings can be large or run the other way.
# Test: Confirmatory screen NINDS Rhodamine qHTS for Zika virus inhibitors (AID 1347161); note: nearly all actives have a fitted effect of over 60% in size
# Details: purified enzyme assay, Rhodamine110 substrate fluorescence, 15 min; series mostly up to 114 µM; activity change, negative = inhibition: at the top concentration
# Source text: Avindra Nath, Ph.D., National Institute of Neurological Disorders and Stroke (NINDS), Bethesda, MD
# Radhakrishnan Padmanabhan, Ph.D., Georgetown University (GU), Washington D.C.
# Zika Virus causes congenital defects, including microcephaly and is associated with Guillain-Barre syndrome, eningoencephalitis and myelitis in infected adult. […] Using a target-based approach, we hope to establish a screening paradigm to uncover novel, cell-active NS2B-NS3 protease (Zika Virus) specific inhibitors from NCATS' collection of small molecules using qHTS.
# Four assay panel was created to identify potential Zika Virus inhibitors. Namely, (1) GU unlinked NS2B-NS3 AMC tagged protease qHTS, (2) GU unlinked NS2B-NS3 Rhodamine tagged protease qHTS, (3) NINDS linked NS2B-NS3 AMC tagged protease qHTS, (4) NINDS linked NS2B-NS3 Rhodamine tagged protease qHTS. Active compounds were re-acquired and re-screened to confirm inhibition. Inhibitors were further screened against various confirmatory and counterscreens in dose response format.
# Early Translation Branch (ETB)
# National Center for Advancing Translational Sciences (NCATS), Rockville, MD
# National Institute of Health (NIH), Bethesda, Maryland
# For the linked assay, Nath lab (NINDS) provided the purified linked NS2B-NS3 protease which is consists of hydrophilic domain of NS2B linked to the NS3 protease domain by a flexible (-[…]-) linker. Control compound aprotinin is obtained from Thermo Scientific (#78432; Waltham, Massachusetts). Rhodamine110 substrate ([N-Cbz]-Nle-Lys-Arg-Arg-Rhod110-Arg-Arg-Lys-Nle-[N-Cbz]) was purchased from either Genscript or Bachem.
# 1536-well Protease (Rhodamine110 Substrate) Assay:
# Briefly, 3 microL of enzyme (25 nM final concentration), in assay buffer (10 mM Tris-HCl pH 8.0 with 0.01% Tween 20) were dispensed into a 1,536-well solid-bottom black plate (Greiner Bio One, Monroe, NC). Twenty-three nL of compounds (final concentration range 7.28 nM to 114 microM) or control Aprotinin (final concentration range 3.47 nM to 114 microM) were transferred via Wako Pin-tool (Wako Automation, Richmond, VA). Samples were incubated (room temperature, protected from light) for 15 minutes followed by a 1 microL Rhodamine110 substrate addition (1.5 microM final concentration). Plates were then immediately read on a ViewLux High-throughput CCD imager (PerkinElmer, Waltham, MA) equipped with FITC fluorescence optics (480(20) nm excitation, 540(25) nm emission), then incubated (room temperature, protected from light) for 15 minutes (~15% conversion). The change in fluorescence intensity over the 15-minute reaction period was normalized against no-inhibitor and no-enzyme controls and the resulting percent inhibition data were fitted to a 4-parameter Hill equation. Aprotinin was used as intraplate control.
# Potency is the fitted concentration of half-maximal effect.
SMILES,Potency,"activity change, negative = inhibition"
O=C(O)c1ccc(N2C(=O)/C(=C/c3ccc(-c4ccc([N+](=O)[O-])cc4)o3)C=C2c2ccccc2)cc1,1.75 µM (active),
COc1cc(C(=O)O)ccc1NC(=O)C1NC(CC(C)(C)C)C(C#N)(c2ccc(Cl)cc2F)C1c1cccc(Cl)c1F (centres undefined),4.94 µM (active),
Cc1noc(-c2ccc(-c3ccc(CC(=O)O)cc3)cc2)c1NC(=O)O[C@H](C)c1ccccc1Cl,4.94 µM (active),
O=C(O)c1cccc(-c2ccc(-c3cn(C(=O)N4CCCCC4Cc4ccccc4)nn3)cc2)c1 (centres undefined),3.5 µM (active),
C[C@H]1CO[C@@H]2Cn3cc(C(=O)NCc4ccc(F)cc4F)c(=O)c(O)c3C(=O)N12,,-3.08% (inactive)
O=C(NCCCc1ccccc1)c1cccc(-c2cc(O)c3ncccc3c2)c1,,-12.3% (inactive)
CCCCCc1ccc(/C=C/C(=O)Nc2cc(Cl)ccc2C(=O)O)cc1,1.75 µM (active),
Cc1cc(C)c2c(c1)C(N(Cc1cc(C(F)(F)F)cc(C(F)(F)F)c1)c1nnn(C)n1)CCCN2CC1CCC(C(=O)O)CC1 (centres undefined),4.94 µM (active),
CCCCCCCOc1cc2c(cc1/C(C)=C/c1ccc(C(=O)O)cc1)C(C)(C)CCS2(=O)=O,1.97 µM (active),
O=S(=O)(Nc1cc(Cl)c(Oc2cnc3ccccc3c2)c(Cl)c1)c1ccc(Cl)cc1Cl,2.21 µM (active),
CC1=C(C(=O)OC2CCCCC2)C(c2ccc([N+](=O)[O-])cc2)C2=C(CC(C)(C)CC2=O)N1 (centres undefined),,-3.05% (inactive)
COc1ccc2nccc(C(=O)CC[C@@H]3CCN(CC#Cc4cc(F)cc(F)c4F)C[C@@H]3C(=O)O)c2c1,44.1 µM (active),
Cc1cc(OCCCS(C)(=O)=O)cc(C)c1-c1cccc(COc2ccc3c(c2)OCC3CC(=O)O)c1 (centres undefined),7.84 µM (active),
COc1ccc(-c2ccccc2)cc1NS(=O)(=O)c1cc(Cl)cc(Cl)c1O,1.71 µM (active),
COc1ccc2cc(-c3cc(-c4cc(Cl)cc(Cl)c4)nn3C(C)c3ccc(C(=O)NCCC(=O)O)cc3)ccc2c1 (centres undefined),4.94 µM (active),
CC(C)C[C@H](C(=O)O)c1cc(-c2ccc(C(F)(F)F)cc2)cc(-c2ccc(C(F)(F)F)cc2)c1,3.5 µM (active),
CC#C[C@@H](CC(=O)O)c1ccc(OCc2cccc(-c3ccc(C(F)(F)F)cc3)c2)cc1,0.987 µM (active),
CC(C)(C)Sc1c(CC(C)(C)C(=O)O)n(Cc2ccc(Cl)cc2)c2ccc(OCc3ccc4ccccc4n3)cc12,3.93 µM (active),
N#Cc1ccc(N2N=C3c4ccc(C(=O)O)cc4CC[C@@H]3[C@@H]2C2CCCC2)cc1Cl,1.75 µM (active),
C=C1/C(=C/C=C2\CCC[C@]3(C)[C@@H]([C@H](C)/C=C/[C@@H](C)C(C)C)CC[C@@H]23)C[C@@H](O)C[C@@H]1O,49.4 µM (active),
CCC(C)/C=C(C)/C=C/C1=CC2=CC(=O)C3(C)OC(C)(O)C(C(=O)OC)C3C2=CO1 (centres undefined),21.5 µM (active),
O=C(Nc1ccc(-c2ccc(Cl)c(Cl)c2)cc1)C1=C(O)c2ccccc2S(=O)(=O)N1,2.48 µM (active),
O=C(Nc1cc(C(F)(F)F)cc(C(F)(F)F)c1)c1cnc(Cl)nc1C(F)(F)F,44.1 µM (active),
CC(O)(C(=O)O)C1CCC2(C)C1CCC1(C)C2CCC2C3(C)CCC(O)C(C)(COC4OC(CO)C(O)C(O)C4O)C3CCC21C (centres undefined),13.1 µM (active),
O=C(O)c1ccc(S(=O)(=O)N(Cc2ccc(OC(F)(F)F)cc2)c2ncc(C(F)(F)F)cc2Cl)cc1,3.93 µM (active),
O=C(O)c1cc(N(Cc2ccc(C3CCCCC3)cc2)C(=O)c2ccc(Oc3ccccc3)cc2)ccc1O,1.97 µM (active),
CC#C[C@@H](CC(=O)O)c1ccc(OCc2ccc(CN3CCC4(C=Cc5ccccc54)CC3)s2)cc1,3.5 µM (active),
O=C(Nc1ccc(/C=C/c2ccc(NC(=O)c3cc(S(=O)(=O)O)c4cccnc4c3O)cc2S(=O)(=O)O)c(S(=O)(=O)O)c1)c1cc(S(=O)(=O)O)c2cccnc2c1O,2.51 µM (active),
Oc1cccc(-c2c3nc(c(-c4cccc(O)c4)c4ccc([nH]4)c(-c4cccc(O)c4)c4nc(c(-c5cccc(O)c5)c5ccc2[nH]5)CC4)C=C3)c1,20 µM (active),

# From PubChem BioAssay (NCATS)
